ChEMBL document CHEMBL1961873, “Compounds: GSK PKIS; Assays: Nanosyn kinase panel” (2012)

Key:
[1] = target: T1, 3-phosphoinositide-dependent protein kinase 1 (Homo sapiens) (UniProt O15530); conditions: at 0.1 µM;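 further: values are mean inhibition of PDK1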
T1 sequence (whole entry): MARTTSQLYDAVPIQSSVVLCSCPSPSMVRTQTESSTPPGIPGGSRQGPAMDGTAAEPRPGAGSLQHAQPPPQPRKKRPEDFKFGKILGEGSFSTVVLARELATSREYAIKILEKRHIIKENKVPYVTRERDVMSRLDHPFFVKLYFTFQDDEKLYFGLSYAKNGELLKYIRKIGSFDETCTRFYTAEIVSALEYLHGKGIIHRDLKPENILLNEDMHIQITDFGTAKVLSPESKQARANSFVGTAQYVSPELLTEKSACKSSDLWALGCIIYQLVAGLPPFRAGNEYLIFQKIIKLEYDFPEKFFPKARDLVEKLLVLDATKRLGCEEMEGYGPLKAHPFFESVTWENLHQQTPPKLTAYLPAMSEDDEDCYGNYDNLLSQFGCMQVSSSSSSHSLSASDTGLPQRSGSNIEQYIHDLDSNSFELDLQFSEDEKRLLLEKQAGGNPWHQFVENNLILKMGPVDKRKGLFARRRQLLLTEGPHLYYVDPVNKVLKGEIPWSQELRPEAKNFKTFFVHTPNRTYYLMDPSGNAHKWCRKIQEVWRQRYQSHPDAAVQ

[2] = target: cAMP-dependent protein kinase catalytic subunit alpha (Homo sapiens) (UniProt P17612); conditions: at 0.1 µM
[3] = target: cAMP-dependent protein kinase catalytic subunit alpha (Homo sapiens) (UniProt P17612); conditions: at 1 µM
[4] = target: Protein kinase C alpha type (Homo sapiens) (UniProt P17252); conditions: at 0.1 µM
[5] = target: Protein kinase C alpha type (Homo sapiens) (UniProt P17252); conditions: at 1 µM
[6] = target: Protein kinase C beta type (Homo sapiens) (UniProt P05771); conditions: at 0.1 µM
Protein kinase C beta type (Homo sapiens), sequence (P05771 2-671 limits assumed): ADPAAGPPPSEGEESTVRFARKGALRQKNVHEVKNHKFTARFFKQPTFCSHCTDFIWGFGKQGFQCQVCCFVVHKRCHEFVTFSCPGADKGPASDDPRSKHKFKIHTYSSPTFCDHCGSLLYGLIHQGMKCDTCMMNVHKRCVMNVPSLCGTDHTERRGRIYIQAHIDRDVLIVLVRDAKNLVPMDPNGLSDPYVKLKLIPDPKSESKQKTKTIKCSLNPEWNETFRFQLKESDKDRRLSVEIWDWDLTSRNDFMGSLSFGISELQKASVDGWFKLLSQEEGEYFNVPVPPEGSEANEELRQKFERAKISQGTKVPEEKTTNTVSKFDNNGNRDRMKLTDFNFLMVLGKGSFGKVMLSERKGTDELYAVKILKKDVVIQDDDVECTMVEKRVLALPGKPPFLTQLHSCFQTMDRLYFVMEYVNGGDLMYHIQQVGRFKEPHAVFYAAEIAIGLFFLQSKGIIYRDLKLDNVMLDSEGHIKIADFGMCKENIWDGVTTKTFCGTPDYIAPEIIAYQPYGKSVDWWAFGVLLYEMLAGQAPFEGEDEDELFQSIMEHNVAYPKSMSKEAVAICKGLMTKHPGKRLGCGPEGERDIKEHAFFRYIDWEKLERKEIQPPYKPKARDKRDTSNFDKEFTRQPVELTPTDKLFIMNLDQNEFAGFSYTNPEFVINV

[7] = target: Protein kinase C beta type (Homo sapiens) (UniProt P05771); conditions: at 1 µM
[8] = target: Protein kinase C eta type (Homo sapiens) (UniProt P24723); conditions: at 0.1 µM
Protein kinase C eta type (Homo sapiens), sequence (P24723 whole entry): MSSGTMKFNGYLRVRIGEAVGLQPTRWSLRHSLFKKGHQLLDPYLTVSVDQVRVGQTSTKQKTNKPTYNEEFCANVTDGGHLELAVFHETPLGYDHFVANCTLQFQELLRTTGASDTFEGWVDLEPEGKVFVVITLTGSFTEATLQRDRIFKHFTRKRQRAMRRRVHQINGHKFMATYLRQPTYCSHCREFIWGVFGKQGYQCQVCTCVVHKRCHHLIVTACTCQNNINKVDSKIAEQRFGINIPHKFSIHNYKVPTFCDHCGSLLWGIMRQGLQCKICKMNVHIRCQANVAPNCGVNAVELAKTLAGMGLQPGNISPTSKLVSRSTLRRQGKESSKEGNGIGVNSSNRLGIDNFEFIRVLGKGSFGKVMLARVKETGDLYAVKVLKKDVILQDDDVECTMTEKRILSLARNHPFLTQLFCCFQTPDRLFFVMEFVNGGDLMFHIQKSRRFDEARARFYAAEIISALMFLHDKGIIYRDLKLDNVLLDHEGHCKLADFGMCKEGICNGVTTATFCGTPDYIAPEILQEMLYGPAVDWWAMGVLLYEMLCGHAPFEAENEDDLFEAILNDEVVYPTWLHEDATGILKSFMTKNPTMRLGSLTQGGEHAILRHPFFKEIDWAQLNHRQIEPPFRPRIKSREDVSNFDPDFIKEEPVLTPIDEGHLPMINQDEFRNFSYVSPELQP

[9] = target: Protein kinase C eta type (Homo sapiens) (UniProt P24723); conditions: at 1 µM
[10] = target: Protein kinase C gamma type (Homo sapiens) (UniProt P05129); conditions: at 0.1 µM
[11] = target: Protein kinase C gamma type (Homo sapiens) (UniProt P05129); conditions: at 1 µM
[12] = target: T2, Protein kinase C iota type (Homo sapiens) (UniProt P41743); conditions: at 0.1 µM
T2 sequence (whole entry): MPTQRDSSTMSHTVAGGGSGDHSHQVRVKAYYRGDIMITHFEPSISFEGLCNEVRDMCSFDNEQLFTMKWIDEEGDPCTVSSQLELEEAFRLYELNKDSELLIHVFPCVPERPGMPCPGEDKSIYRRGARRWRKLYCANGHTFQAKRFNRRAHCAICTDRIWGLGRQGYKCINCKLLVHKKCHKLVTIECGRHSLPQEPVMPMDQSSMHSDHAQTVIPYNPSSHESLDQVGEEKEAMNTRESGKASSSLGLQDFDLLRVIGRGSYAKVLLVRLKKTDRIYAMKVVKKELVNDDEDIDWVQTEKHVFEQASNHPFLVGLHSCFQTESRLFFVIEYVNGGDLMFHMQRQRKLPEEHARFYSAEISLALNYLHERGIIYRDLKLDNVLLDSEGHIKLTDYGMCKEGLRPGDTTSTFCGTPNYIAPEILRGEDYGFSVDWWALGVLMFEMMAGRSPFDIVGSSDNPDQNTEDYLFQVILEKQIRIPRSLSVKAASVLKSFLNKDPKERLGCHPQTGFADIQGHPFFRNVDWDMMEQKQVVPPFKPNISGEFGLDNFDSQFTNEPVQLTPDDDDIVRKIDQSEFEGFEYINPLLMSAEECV

[13] = target: T2, Protein kinase C iota type (Homo sapiens); conditions: at 1 µM
[14] = target: Protein kinase C theta type (Homo sapiens) (UniProt Q04759); conditions: at 0.1 µM
Protein kinase C theta type (Homo sapiens), sequence (Q04759 whole entry, looked up): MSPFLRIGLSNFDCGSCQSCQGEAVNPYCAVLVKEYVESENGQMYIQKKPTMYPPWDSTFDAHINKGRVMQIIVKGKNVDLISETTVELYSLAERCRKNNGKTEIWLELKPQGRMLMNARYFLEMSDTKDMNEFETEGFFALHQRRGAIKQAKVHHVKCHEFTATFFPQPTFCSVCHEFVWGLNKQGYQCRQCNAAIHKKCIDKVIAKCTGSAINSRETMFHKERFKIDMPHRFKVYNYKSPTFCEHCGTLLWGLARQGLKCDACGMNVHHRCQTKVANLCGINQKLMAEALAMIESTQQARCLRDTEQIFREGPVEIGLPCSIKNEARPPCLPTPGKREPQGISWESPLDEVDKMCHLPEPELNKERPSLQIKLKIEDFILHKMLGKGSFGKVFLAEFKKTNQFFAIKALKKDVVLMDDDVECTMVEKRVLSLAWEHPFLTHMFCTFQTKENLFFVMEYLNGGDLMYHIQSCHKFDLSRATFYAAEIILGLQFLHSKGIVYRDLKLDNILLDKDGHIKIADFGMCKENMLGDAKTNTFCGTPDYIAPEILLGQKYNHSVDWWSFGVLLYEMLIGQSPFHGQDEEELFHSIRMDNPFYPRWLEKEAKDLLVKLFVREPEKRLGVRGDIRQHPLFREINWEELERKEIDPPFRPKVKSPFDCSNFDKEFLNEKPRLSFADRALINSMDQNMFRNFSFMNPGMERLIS

[15] = target: Protein kinase C theta type (Homo sapiens) (UniProt Q04759); conditions: at 1 µM
[16] = target: Protein kinase C beta type (Homo sapiens) (UniProt P05771); conditions: at 0.1 µM; remark: listed apart in the source
[17] = target: Protein kinase C beta type (Homo sapiens) (UniProt P05771); conditions: at 1 µM; remark: listed apart in the source
[18] = target: T3, Serine/threonine-protein kinase D1 (Homo sapiens) (UniProt Q15139); conditions: at 0.1 µM
T3 sequence (whole entry): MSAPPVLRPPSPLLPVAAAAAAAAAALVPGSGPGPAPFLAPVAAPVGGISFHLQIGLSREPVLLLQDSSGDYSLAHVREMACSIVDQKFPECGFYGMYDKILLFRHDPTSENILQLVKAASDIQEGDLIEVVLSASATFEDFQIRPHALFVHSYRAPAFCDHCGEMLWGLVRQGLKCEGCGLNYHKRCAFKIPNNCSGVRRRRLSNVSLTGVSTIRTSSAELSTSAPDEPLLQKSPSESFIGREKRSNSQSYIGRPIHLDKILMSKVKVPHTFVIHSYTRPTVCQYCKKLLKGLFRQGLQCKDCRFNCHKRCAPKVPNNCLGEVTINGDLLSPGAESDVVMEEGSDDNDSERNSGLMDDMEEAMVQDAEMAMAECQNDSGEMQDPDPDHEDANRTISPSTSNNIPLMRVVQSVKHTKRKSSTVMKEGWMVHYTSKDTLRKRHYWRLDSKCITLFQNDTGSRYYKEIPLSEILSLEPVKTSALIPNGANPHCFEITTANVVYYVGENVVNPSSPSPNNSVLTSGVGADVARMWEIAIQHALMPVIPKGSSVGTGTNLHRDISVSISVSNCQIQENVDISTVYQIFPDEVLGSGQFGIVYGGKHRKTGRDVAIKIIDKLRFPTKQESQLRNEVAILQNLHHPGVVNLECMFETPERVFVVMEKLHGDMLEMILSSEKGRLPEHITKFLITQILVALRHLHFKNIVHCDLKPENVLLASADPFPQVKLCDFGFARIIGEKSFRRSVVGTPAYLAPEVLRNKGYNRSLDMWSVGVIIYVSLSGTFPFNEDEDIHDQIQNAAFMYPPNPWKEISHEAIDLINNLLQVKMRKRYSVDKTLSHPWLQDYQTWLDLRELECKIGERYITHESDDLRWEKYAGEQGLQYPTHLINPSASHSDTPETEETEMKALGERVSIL

[19] = target: T3, Serine/threonine-protein kinase D1 (Homo sapiens); conditions: at 1 µM
[20] = target: T4, Serine/threonine-protein kinase D2 (Homo sapiens) (UniProt Q9BZL6); conditions: at 0.1 µM;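 further: reported percent inhibition values are means, part of the GSK PKIS kinase panel screen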
T4 sequence (whole entry): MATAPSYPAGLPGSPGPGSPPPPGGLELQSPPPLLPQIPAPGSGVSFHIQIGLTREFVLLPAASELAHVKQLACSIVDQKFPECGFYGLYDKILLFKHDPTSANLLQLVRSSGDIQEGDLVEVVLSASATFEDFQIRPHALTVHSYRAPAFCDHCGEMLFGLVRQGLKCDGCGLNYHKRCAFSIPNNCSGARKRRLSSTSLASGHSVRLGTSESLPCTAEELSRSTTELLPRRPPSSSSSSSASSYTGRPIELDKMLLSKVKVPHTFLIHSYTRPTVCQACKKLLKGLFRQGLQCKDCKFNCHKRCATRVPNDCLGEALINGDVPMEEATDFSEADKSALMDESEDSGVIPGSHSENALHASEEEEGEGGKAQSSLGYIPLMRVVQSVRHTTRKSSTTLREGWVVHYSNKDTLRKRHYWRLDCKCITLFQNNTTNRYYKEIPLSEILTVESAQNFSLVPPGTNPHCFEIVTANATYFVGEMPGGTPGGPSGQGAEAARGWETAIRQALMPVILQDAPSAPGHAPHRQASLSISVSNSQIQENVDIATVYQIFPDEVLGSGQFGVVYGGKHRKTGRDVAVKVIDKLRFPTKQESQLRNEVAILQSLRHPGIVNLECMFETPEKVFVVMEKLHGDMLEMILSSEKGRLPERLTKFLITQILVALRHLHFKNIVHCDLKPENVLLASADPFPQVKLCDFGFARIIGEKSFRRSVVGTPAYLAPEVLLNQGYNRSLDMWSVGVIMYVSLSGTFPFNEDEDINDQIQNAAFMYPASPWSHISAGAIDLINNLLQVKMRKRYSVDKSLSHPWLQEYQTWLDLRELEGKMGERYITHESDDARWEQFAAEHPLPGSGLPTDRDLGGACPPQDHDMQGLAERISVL

COc1cccc(/C=N/Nc2ncnc3c2cnn3-c2cccc(OC)c2)c1
inhibition [1]: 1.13%
inhibition [2]: 1.27%
inhibition [3]: 1.21%
inhibition [4]: 0.12%
inhibition [5]: 0.85%
inhibition [6]: -0.96%
inhibition [7]: 0.85%
inhibition [8]: 5.46%
inhibition [9]: 4.14%
inhibition [10]: 3.43%
inhibition [11]: 6.32%
inhibition [12]: 1.63%
inhibition [13]: 1.72%
inhibition [14]: 1.69%
inhibition [15]: 4%
inhibition [16]: 0.47%
inhibition [17]: 1.93%
inhibition [18]: 3.52%
inhibition [19]: 8.09%
inhibition [20]: 2.74%

O=C1Nc2ccccc2/C1=C/Nc1ccc(-n2cncn2)cc1
inhibition [1]: 2.38%
inhibition [2]: 1.48%
inhibition [3]: 4.31%
inhibition [4]: 0.43%
inhibition [5]: 1.82%
inhibition [6]: 0.83%
inhibition [7]: 2.25%
inhibition [8]: 8.55%
inhibition [9]: 5.57%
inhibition [10]: 0.54%
inhibition [11]: 2.93%
inhibition [12]: 2.78%
inhibition [13]: 2.15%
inhibition [14]: 2.93%
inhibition [15]: 4.7%
inhibition [16]: 1.94%
inhibition [17]: 4.54%
inhibition [18]: 5.12%
inhibition [19]: 7.88%
inhibition [20]: 6.14%

NS(=O)(=O)c1ccc(N/N=C2\C(=O)Nc3ccc(-c4cnco4)cc32)cc1
inhibition [1]: 2.95%
inhibition [2]: -3.28%
inhibition [3]: -2.27%
inhibition [4]: -4.06%
inhibition [5]: -1.84%
inhibition [6]: 1.26%
inhibition [7]: 0.36%
inhibition [8]: 3.38%
inhibition [9]: 1.24%
inhibition [10]: -1.13%
inhibition [11]: 4.1%
inhibition [12]: 1%
inhibition [13]: 0.97%
inhibition [14]: 1.05%
inhibition [15]: 2.96%
inhibition [16]: 0.38%
inhibition [17]: 1.12%
inhibition [18]: -1.79%
inhibition [19]: 12.6%
inhibition [20]: -0.15%

NS(=O)(=O)c1ccc(N/N=C2\C(=O)Nc3ccc(C(=O)NCCCn4ccnc4)cc32)cc1
inhibition [1]: 3.57%
inhibition [2]: 2.3%
inhibition [3]: 2.8%
inhibition [4]: 0.48%
inhibition [5]: 3.66%
inhibition [6]: 0.75%
inhibition [7]: 3.15%
inhibition [8]: 3.58%
inhibition [9]: 4.66%
inhibition [10]: 3.24%
inhibition [11]: 7.85%
inhibition [12]: 2%
inhibition [13]: 1.81%
inhibition [14]: 2.3%
inhibition [15]: 6.44%
inhibition [16]: 2.11%
inhibition [17]: 4.2%
inhibition [18]: 5.9%
inhibition [19]: 22.9%
inhibition [20]: 7.13%

COc1ccc(-c2ccc3c(NC(=O)C4CC4)n[nH]c3n2)cc1
inhibition [1]: -1.04%
inhibition [2]: 1.31%
inhibition [3]: 1.22%
inhibition [4]: -0.95%
inhibition [5]: -0.98%
inhibition [6]: -0.58%
inhibition [7]: 1.54%
inhibition [8]: 1.15%
inhibition [9]: 1.68%
inhibition [10]: 0.57%
inhibition [11]: 2.95%
inhibition [12]: 0.3%
inhibition [13]: -0.23%
inhibition [14]: 1.39%
inhibition [15]: 2.97%
inhibition [16]: 0.8%
inhibition [17]: 0.48%
inhibition [18]: 2.32%
inhibition [19]: 1.39%
inhibition [20]: 1.92%

CCc1cccc(CC)c1/C=C/c1cncc(C(=O)NC)c1
inhibition [1]: 0.34%
inhibition [2]: 1.89%
inhibition [3]: 1.06%
inhibition [4]: 1.01%
inhibition [5]: 3.13%
inhibition [6]: 0.31%
inhibition [7]: 0.32%
inhibition [8]: 1.99%
inhibition [9]: -0.26%
inhibition [10]: 1.06%
inhibition [11]: 2.81%
inhibition [12]: 2.1%
inhibition [13]: 3.47%
inhibition [14]: 1.41%
inhibition [15]: -0.25%
inhibition [16]: 0.14%
inhibition [17]: -0.35%
inhibition [18]: 2.52%
inhibition [19]: 6.44%
inhibition [20]: 3.28%

Cc1ccc(C(=O)NC(C)C)cc1-c1ccc(C(=O)NCC2CC2)cc1
inhibition [1]: -3.15%
inhibition [2]: -2.08%
inhibition [3]: -1.32%
inhibition [4]: -0.49%
inhibition [5]: 0.46%
inhibition [6]: -0.62%
inhibition [7]: -0.82%
inhibition [8]: -2.29%
inhibition [9]: -3.07%
inhibition [10]: -0.67%
inhibition [11]: -2.88%
inhibition [12]: -0.44%
inhibition [13]: -0.8%
inhibition [14]: -1.25%
inhibition [15]: -1.29%
inhibition [16]: -0.65%
inhibition [17]: -0.9%
inhibition [18]: -3.39%
inhibition [19]: -3.57%
inhibition [20]: -1.97%
